Experimental data from the supplement of paper PMC12339681.
Counter-ions that a name gives are not always drawn.

What follows are compounds tested on PBMC-derived induced microglia-like cells (piMGLC) (assay: synaptosome phagocytic index relative to DMSO control (fraction of DMSO); higher = more phagocytosis). Details: concentration: 10 uM (2 uM for compounds listed in Table S2); pretreatment time: 24 h; assay time: 3 h.

Structure (SMILES) | synaptosome phagocytic index
CN1C(=O)OC(C)(C)C1=O [Trimethadione] | 0.751
CC1COc2c(N3CCN(C)CC3)c(F)cc3c(=O)c(C(=O)O)cn1c23 (configuration not stated) [Ofloxacin] | 1.05
Cc1cc(=O)n(-c2ccccc2)n1C [Antipyrine] | 0.601
CCN1CCN(Cc2ccc(Nc3ncc(F)c(-c4cc(F)c5nc(C)n(C(C)C)c5c4)n3)nc2)CC1 [Abemaciclib] | 0.228
COc1ncc(F)cc1CNc1ccc(Cc2c[nH]c3ncc(C)cc23)c(F)n1 | 0.951
CNCCC(Oc1ccc(C(F)(F)F)cc1)c1ccccc1 (configuration not stated) [Fluoxetine_(hydrochloride)] | 0.69
Clc1ccc2c(c1)C(N1CCNCC1)=Nc1ccccc1O2 [Amoxapine] | 0.463
CC(C)c1ccc(CC(=O)N2CCN(c3ccc(C#N)nn3)CC2)cc1 | 0.943
CC(C(=O)O)c1cccc(C(=O)c2ccccc2)c1 (configuration not stated) [Ketoprofen] | 0.731
O=C(c1ccc(Cl)cc1)N(Cc1ccccc1)C1CCCCC1 | 0.616
CCN1CCCC1CNC(=O)c1cc(S(N)(=O)=O)ccc1OC (configuration not stated) [Sulpiride] | 0.571
CN[C@@H]1[C@H](O[C@H]2[C@H](O[C@H]3[C@H](O)[C@@H](O)[C@H](N=C(N)N)[C@@H](O)[C@@H]3N=C(N)N)O[C@@H](C)[C@]2(O)C=O)O[C@@H](CO)[C@H](O)[C@H]1O [Streptomycin_(sulfate)] | 0.697
CC(=O)Nc1nnc(S(N)(=O)=O)s1 [Acetazolamide] | 1.03
Nc1nnc(-c2cccc(Cl)c2Cl)c(N)n1 [Lamotrigine] | 1.3
Nc1nc2c(ncn2COCCO)c(=O)[nH]1 [Acyclovir] | 0.731
Cc1ccc(C(=O)c2cc(O)c(O)c([N+](=O)[O-])c2)cc1 [Tolcapone] | 0.526
C[N+](C)(C)CCOP(=O)([O-])OC[C@H](O)CO [sn-Glycero-3-phosphocholine] | 0.483
CC(C)CCn1c(CN2CCN(C(=O)C3CC3)CC2)nc2c1c(=O)n(C)c(=O)n2C | 0.707
O=C(NC1CCCCC1)N(Cc1ccccc1)CC1CCNCC1 | 0.882

Structure (SMILES) | synaptosome phagocytic index
Nc1nc2c(ncn2COC(CO)CO)c(=O)[nH]1 [Ganciclovir] | 0.98
CCN(CC)C(=O)[C@@]1(c2ccccc2)C[C@H]1CN [Milnacipran_((1S-cis)_hydrochloride)] | 0.67
N#Cc1cccc(C(=O)Nc2cc(-c3ccccc3)nn2-c2ccccc2)c1 | 0.299
O=C1N[C@@H](Cc2cnc[nH]2)C(=O)N2CCC[C@@H]12 [Cyclo(his-pro)_(TFA)] | 0.449
CCN(CC)C(=S)SSC(=S)N(CC)CC [Disulfiram] | 0.784
CCCCCOC(=O)Nc1nc(=O)n([C@@H]2O[C@H](C)[C@@H](O)[C@H]2O)cc1F [Capecitabine] | 0.837
COc1cc(/C=C/C(=O)NCCn2c(C)cc3ccccc32)cc(OC)c1OC | 0.832
CC(=O)OCC(=O)[C@@]1(O)[C@H](C)C[C@H]2[C@@H]3CCC4=CC(=O)C=C[C@]4(C)[C@@]3(F)[C@@H](O)C[C@@]21C [Dexamethasone_acetate] | 0.776
Cc1nc2n(c(=O)c1CCN1CCC(c3noc4cc(F)ccc34)CC1)CCCC2 [Risperidone] | 0.887
Nc1ncnc2c1ncn2[C@@H]1O[C@H](CO)[C@@H](O)[C@H]1O [Adenosine] | 0.51
CC(C)(O)CC(=O)NCCn1ccc2ncnc(Nc3ccc(Oc4cccc(C(F)(F)F)c4)c(Cl)c3)c21 | 1.04
Clc1cccc(Cl)c1NC1=NCCN1 [Clonidine_(hydrochloride)] | 0.898
CC(C)(Sc1cc(C(C)(C)C)c(O)c(C(C)(C)C)c1)Sc1cc(C(C)(C)C)c(O)c(C(C)(C)C)c1 [Probucol] | 0.859
S=c1nc[nH]c2nc[nH]c12 [6-Mercaptopurine] | 0.669
C[C@@H]1CN(C(=O)[C@@H]2CN(C(C)(C)C)C[C@H]2c2ccc(F)cc2F)C[C@H](C)[C@@]1(O)c1ccccc1 | 0.704
Clc1cccc(CN=C2Nc3ccccc3NC23CCNCC3)c1 [Liproxstatin-1] | 1.31
O=C(O)Cc1ccccc1Nc1c(Cl)cccc1Cl [Diclofenac] | 1.01
CO/N=C(\C(=O)N[C@@H]1C(=O)N2C(C(=O)O)=C(C[N+]3(C)CCCC3)CS[C@H]12)c1csc(N)n1 [Cefepime_(Dihydrochloride_Monohydrate)] | 0.597
